How the values were obtained:
[1] = biological target: Death-associated protein kinase 1 (Homo sapiens) (UniProt P53355); conditions: at 10 µM
[2] = biological target: T1, Discoidin domain-containing receptor 2 (Homo sapiens) (UniProt Q16832); conditions: at 1 µM
T1 sequence (whole entry): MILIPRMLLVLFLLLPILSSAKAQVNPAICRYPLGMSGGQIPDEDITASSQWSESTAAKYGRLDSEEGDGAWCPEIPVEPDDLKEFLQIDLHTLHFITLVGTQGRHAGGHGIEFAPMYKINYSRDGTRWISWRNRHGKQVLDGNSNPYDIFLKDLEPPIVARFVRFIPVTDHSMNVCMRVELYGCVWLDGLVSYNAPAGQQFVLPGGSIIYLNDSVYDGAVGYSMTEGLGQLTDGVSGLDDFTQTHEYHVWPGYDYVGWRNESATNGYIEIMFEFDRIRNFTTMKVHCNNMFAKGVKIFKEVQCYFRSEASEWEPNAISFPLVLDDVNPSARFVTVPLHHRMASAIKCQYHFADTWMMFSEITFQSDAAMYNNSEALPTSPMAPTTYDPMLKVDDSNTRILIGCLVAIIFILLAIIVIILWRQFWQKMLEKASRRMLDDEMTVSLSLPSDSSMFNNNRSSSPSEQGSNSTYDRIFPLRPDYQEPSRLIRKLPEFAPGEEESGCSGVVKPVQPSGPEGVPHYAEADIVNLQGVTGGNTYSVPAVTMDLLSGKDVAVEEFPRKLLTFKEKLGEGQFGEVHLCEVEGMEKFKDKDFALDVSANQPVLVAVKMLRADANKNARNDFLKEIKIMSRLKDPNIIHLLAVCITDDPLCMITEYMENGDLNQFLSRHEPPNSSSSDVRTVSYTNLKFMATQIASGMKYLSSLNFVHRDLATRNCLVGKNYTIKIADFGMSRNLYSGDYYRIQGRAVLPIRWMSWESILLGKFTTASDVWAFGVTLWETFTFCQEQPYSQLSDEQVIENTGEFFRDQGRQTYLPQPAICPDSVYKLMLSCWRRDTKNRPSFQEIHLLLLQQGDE

[3] = biological target: T1, Discoidin domain-containing receptor 2 (Homo sapiens); conditions: at 10 µM
[4] = biological target: T2, Myotonin-protein kinase (Homo sapiens) (UniProt Q09013); conditions: at 1 µM
T2 sequence (whole entry): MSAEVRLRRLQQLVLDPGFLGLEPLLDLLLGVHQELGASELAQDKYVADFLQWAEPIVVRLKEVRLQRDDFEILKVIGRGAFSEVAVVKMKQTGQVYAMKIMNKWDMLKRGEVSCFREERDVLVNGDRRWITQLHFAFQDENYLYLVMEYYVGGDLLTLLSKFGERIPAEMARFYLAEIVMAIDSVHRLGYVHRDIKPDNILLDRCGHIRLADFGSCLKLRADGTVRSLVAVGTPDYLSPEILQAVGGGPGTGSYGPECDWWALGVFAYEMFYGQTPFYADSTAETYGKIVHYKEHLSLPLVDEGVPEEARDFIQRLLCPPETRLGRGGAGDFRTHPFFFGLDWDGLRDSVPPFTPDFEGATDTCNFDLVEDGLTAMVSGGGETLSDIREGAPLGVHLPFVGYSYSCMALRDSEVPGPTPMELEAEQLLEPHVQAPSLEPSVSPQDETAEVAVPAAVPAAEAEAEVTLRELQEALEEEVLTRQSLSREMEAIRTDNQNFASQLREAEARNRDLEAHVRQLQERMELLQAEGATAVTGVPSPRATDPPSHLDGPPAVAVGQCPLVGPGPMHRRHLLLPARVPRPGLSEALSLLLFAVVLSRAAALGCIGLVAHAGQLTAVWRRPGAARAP

[5] = biological target: T2, Myotonin-protein kinase (Homo sapiens); conditions: at 10 µM
[6] = biological target: T3, Serine/threonine-protein kinase 17A (Homo sapiens) (UniProt Q9UEE5); conditions: at 1 µM
T3 sequence (whole entry): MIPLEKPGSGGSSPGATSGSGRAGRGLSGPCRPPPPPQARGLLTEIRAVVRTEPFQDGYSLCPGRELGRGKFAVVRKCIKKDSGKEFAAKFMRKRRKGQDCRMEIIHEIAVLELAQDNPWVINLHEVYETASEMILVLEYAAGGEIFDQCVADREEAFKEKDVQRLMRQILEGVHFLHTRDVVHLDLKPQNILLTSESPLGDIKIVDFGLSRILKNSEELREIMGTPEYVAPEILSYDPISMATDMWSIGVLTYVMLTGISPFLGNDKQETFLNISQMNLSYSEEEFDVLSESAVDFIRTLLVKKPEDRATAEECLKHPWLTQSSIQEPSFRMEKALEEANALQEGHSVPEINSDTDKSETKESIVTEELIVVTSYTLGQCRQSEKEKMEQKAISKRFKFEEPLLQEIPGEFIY

[7] = biological target: T4, Ephrin type-A receptor 3 (Homo sapiens) (UniProt P29320); conditions: at 1 µM
T4 sequence (whole entry): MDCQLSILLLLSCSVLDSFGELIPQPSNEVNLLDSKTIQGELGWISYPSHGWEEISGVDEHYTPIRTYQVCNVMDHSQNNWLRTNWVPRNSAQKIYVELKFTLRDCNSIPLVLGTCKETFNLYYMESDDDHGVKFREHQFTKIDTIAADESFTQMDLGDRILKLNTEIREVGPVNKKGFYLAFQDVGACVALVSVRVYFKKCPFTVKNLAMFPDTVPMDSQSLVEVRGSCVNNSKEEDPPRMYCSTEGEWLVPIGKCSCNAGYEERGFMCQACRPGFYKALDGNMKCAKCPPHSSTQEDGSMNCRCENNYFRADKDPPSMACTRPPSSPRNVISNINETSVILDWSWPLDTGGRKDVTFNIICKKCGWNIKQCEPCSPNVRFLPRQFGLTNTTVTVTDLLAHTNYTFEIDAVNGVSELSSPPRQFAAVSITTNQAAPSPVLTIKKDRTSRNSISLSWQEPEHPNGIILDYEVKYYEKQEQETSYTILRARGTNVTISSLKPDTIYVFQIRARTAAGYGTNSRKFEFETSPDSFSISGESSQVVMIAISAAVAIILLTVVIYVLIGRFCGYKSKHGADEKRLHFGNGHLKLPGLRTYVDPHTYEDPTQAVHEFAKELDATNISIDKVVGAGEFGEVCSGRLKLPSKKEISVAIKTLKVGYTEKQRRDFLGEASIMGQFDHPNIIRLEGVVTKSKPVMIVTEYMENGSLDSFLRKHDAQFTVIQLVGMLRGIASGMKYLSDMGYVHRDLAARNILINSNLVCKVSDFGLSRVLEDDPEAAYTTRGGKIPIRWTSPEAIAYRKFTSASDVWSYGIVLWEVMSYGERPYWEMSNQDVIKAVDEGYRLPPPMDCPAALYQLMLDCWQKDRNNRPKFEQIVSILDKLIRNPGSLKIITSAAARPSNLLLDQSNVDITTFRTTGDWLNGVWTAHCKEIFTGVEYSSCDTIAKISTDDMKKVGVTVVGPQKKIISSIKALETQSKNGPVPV

[8] = biological target: Death-associated protein kinase 2 (Homo sapiens) (UniProt Q9UIK4); conditions: at 1 µM
Death-associated protein kinase 2 (Homo sapiens), sequence (Q9UIK4 whole entry, looked up): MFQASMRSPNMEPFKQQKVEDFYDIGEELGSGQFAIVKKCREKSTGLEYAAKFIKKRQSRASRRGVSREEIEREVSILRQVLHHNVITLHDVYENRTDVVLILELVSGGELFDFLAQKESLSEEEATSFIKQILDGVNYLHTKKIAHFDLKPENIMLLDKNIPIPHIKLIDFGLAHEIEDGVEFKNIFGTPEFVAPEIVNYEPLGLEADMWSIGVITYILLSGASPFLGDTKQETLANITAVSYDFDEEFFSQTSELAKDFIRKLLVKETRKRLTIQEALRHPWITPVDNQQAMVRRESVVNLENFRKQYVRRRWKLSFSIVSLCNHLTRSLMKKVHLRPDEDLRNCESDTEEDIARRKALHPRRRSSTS

[9] = biological target: T5, Serine/threonine-protein kinase DCLK2 (Homo sapiens) (UniProt Q8N568); conditions: at 1 µM
T5 sequence (whole entry): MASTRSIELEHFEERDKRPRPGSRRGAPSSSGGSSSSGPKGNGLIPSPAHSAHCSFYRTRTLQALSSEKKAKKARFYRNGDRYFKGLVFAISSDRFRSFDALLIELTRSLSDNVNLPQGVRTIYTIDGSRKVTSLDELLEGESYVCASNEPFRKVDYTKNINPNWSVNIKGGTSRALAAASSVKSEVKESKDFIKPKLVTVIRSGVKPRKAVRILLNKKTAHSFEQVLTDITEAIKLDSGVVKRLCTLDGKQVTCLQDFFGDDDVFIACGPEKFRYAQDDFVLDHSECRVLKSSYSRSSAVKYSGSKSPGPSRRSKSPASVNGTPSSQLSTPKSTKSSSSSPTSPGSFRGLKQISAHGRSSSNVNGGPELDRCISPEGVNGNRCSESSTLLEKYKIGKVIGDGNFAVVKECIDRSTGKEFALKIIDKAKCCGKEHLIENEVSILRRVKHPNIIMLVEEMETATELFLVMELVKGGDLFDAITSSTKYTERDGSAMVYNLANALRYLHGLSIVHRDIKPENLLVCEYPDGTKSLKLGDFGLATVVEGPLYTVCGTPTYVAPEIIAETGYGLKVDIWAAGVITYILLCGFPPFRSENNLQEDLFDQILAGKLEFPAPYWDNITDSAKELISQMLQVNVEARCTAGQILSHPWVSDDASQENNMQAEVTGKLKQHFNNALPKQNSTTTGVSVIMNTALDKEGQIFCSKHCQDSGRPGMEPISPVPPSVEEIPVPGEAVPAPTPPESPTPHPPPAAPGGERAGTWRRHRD

[10] = biological target: T5, Serine/threonine-protein kinase DCLK2 (Homo sapiens); conditions: at 10 µM
[11] = biological target: T3, Serine/threonine-protein kinase 17A (Homo sapiens); conditions: at 10 µM
[12] = biological target: T6, Dual specificity tyrosine-phosphorylation-regulated kinase 2 (Homo sapiens) (UniProt Q92630); conditions: at 1 µM
T6 sequence (whole entry): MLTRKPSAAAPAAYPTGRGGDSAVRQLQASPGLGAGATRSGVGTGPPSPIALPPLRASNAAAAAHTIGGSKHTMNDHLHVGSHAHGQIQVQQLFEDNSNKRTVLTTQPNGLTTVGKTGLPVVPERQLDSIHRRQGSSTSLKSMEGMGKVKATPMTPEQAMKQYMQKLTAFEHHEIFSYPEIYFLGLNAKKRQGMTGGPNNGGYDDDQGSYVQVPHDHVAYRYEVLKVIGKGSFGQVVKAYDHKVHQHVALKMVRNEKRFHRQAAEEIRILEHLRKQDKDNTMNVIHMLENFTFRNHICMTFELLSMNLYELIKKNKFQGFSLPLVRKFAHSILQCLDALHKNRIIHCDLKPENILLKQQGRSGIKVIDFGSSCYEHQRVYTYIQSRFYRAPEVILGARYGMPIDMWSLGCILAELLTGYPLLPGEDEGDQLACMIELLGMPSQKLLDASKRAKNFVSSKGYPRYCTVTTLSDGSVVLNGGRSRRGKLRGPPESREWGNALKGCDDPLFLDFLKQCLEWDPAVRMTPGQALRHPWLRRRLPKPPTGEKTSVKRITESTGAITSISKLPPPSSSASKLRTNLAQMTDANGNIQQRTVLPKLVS

[13] = biological target: T6, Dual specificity tyrosine-phosphorylation-regulated kinase 2 (Homo sapiens); conditions: at 10 µM
[14] = biological target: T7, Ephrin type-A receptor 1 (Homo sapiens) (UniProt P21709); conditions: at 1 µM
T7 sequence (whole entry): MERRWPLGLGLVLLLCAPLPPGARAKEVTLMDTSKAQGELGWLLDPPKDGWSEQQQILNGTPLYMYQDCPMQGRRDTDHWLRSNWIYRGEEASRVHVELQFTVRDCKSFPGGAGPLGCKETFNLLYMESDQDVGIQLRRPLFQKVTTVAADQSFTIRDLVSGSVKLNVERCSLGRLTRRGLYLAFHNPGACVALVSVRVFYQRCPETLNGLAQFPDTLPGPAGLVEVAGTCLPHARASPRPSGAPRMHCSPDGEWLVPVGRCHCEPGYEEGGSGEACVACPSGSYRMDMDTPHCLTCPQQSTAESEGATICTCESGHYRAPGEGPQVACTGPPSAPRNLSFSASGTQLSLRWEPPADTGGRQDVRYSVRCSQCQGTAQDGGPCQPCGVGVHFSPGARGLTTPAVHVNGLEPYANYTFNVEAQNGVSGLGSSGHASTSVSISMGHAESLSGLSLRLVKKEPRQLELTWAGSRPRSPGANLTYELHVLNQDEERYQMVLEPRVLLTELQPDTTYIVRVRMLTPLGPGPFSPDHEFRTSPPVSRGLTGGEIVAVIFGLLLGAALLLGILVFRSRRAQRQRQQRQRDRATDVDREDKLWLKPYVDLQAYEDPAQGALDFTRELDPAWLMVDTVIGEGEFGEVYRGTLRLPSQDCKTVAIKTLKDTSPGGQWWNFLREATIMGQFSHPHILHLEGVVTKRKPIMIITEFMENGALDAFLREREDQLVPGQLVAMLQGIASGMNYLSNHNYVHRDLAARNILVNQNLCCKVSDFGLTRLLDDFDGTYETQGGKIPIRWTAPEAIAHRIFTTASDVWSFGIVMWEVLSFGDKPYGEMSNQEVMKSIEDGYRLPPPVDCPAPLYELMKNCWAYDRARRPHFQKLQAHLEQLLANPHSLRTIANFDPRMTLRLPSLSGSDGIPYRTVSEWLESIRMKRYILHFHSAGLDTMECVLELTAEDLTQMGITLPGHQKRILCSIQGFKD

[15] = biological target: T7, Ephrin type-A receptor 1 (Homo sapiens); conditions: at 10 µM
[16] = biological target: Death-associated protein kinase 2 (Homo sapiens) (UniProt Q9UIK4); conditions: at 10 µM
[17] = biological target: Ephrin type-A receptor 2 (Homo sapiens) (UniProt P29317); conditions: at 1 µM
Ephrin type-A receptor 2 (Homo sapiens), sequence (P29317 whole entry): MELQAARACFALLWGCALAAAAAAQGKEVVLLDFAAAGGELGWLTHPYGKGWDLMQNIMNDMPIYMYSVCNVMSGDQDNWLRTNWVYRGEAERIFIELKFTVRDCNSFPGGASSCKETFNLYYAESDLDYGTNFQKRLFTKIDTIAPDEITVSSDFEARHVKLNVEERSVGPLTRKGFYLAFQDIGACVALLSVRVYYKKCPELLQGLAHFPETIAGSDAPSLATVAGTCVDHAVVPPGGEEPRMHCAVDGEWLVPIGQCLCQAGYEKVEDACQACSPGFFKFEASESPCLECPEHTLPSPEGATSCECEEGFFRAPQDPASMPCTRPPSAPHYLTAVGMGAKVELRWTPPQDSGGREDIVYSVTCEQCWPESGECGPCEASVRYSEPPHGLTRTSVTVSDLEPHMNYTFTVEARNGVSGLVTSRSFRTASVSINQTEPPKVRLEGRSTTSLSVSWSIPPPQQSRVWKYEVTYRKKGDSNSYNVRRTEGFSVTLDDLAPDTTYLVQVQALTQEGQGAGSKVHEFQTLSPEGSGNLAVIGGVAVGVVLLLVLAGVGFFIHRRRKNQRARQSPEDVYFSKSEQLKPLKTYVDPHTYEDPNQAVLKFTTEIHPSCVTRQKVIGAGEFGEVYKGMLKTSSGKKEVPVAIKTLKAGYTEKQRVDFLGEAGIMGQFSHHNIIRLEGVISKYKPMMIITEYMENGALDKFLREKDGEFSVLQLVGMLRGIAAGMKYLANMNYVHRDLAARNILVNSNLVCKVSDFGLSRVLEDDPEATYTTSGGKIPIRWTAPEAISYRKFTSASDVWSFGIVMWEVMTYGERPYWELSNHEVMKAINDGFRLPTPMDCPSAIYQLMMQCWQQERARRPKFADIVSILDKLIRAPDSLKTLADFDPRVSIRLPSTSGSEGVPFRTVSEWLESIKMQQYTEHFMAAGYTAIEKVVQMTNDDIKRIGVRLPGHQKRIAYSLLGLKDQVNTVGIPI

[18] = biological target: Ephrin type-A receptor 2 (Homo sapiens) (UniProt P29317); conditions: at 10 µM

Death-associated protein kinase 1 (Homo sapiens), sequence (P53355 whole entry, looked up, the tested form may be a part): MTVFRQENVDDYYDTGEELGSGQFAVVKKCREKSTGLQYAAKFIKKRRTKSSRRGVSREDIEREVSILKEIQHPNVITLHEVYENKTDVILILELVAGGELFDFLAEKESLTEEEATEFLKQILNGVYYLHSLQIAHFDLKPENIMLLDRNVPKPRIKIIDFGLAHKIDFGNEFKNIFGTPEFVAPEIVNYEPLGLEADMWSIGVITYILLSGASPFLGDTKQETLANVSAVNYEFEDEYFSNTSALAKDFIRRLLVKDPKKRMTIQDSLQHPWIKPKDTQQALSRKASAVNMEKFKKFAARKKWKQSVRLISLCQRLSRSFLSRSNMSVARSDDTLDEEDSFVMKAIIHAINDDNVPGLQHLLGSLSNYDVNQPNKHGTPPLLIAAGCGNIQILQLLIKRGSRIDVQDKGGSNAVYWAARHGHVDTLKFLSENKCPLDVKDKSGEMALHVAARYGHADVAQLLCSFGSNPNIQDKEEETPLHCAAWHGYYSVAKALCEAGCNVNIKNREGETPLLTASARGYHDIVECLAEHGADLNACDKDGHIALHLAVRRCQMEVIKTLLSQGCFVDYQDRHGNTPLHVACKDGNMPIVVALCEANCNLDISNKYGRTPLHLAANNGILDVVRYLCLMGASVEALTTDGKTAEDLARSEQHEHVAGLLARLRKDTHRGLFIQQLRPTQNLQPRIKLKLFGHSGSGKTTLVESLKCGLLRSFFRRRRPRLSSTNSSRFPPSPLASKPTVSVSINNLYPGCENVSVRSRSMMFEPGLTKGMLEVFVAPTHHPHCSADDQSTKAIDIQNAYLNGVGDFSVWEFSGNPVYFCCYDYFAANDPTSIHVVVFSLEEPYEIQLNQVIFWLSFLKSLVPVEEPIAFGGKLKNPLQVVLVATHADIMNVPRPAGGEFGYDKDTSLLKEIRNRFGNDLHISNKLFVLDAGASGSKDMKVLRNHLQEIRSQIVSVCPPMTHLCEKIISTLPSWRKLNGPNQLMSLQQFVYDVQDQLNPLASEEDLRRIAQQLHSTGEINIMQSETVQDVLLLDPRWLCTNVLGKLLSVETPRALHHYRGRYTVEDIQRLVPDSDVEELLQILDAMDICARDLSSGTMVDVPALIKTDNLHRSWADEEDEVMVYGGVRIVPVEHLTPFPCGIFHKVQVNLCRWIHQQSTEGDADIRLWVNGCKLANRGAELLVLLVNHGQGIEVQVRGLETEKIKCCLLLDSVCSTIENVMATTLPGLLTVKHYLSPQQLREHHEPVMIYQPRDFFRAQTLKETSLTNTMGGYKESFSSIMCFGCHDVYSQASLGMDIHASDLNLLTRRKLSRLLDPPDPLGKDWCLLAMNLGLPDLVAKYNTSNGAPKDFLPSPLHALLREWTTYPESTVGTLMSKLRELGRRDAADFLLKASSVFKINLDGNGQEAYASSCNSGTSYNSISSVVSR

NC(=O)c1ccc(-c2nc(-c3ccc4c(c3)OCCO4)c(-c3ccccn3)[nH]2)cc1
residual activity [1]: 78%
residual activity [2]: 98%
residual activity [3]: 97%
residual activity [4]: 93%
residual activity [5]: 97%
residual activity [6]: 89%
residual activity [7]: 100%

Nc1ncnc2c1cnn2-c1ccccc1
residual activity [1]: 86%
residual activity [8]: 95%
residual activity [9]: 71%
residual activity [10]: 69%
residual activity [11]: 68%
residual activity [12]: 85%
residual activity [13]: 44%
residual activity [14]: 85%
residual activity [15]: 88%
residual activity [7]: 100%

CC(C)(C)n1nc(Cc2cccc3ccccc23)c2c(N)ncnc21
residual activity [1]: 88%
residual activity [8]: 96%
residual activity [16]: 106%
residual activity [9]: 85%
residual activity [10]: 107%
residual activity [2]: 75%
residual activity [3]: 29%
residual activity [4]: 108%
residual activity [5]: 119%
residual activity [6]: 120%
residual activity [11]: 103%
residual activity [12]: 109%
residual activity [13]: 99%
residual activity [14]: 7%
residual activity [15]: -1%
residual activity [17]: 33%
residual activity [18]: 1%
residual activity [7]: 63%
